A short description of test [1]: APR_HepG2_CellCycleArrest_24hr: Apredica 24-hour HepG2 Assay for Cell Cycle Arrest (AID 2282905).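 Also: cell cycle arrest scored as ratio of 2N to 4N nuclear DNA content.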 As to conditions: imaging, actives raise or lower the signal. In a few lines:
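After 24 h exposure at 0.39–200 uM in 0.5% DMSO, fixed cells received Hoechst 33342 staining. Imaging quantified per-nucleus DNA content; gain or loss fitted against DMSO controls.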

Test [2] in a line: APR_HepG2_NuclearSize_24hr: Apredica 24-hour HepG2 Assay for Nuclear Size (AID 2282907). As to conditions: high-content imaging, actives raise or lower the signal. In a few lines: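 Nuclear size from Hoechst 33342-stained, formaldehyde-fixed HepG2 nuclei imaged by high-content microscopy, after 24 h dosing at ten concentrations from 0.39 to 200 uM in 0.5% DMSO; gain or loss relative to DMSO baseline.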

A short description of test [3]: APR_HepG2_CellLoss_24hr: Apredica 24-hour HepG2 Assay for Cell Loss (AID 2282908).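 As to AC50: fit in both directions so a hit may be cell loss or gain.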 As to conditions: high-content imaging. In a few lines: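 Nuclei stained with Hoechst 33342 after formaldehyde fixation (3.7%) were imaged at 20x to count cells. Exposure lasted 24 hr, at ten concentrations from 0.39 to 200 uM in duplicate, with 0.5% v/v DMSO. Fit bidirectional, relative to DMSO.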

Test [4] can be described thus: APR_HepG2_MicrotubuleCSK_24hr: Apredica 24-hour HepG2 Assay for Microtubule CSK Stabilty (AID 2282909). As to conditions: HepG2 microtubule cytoskeleton imaging, actives raise or lower the signal. The procedure, abridged:
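Fixed HepG2 cells were stained for alpha-tubulin and imaged after 24 hr exposure to ten concentrations spanning 0.39–200 uM in 0.5% DMSO. Signal change was fitted in both directions relative to DMSO; taxol was the positive control.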

The nature of test [5]: APR_HepG2_MitoticArrest_24hr: Apredica 24-hour HepG2 Assay for Mitotic Arrest (AID 2282910). To be noted: high-content imaging, actives raise or lower the signal. The procedure, abridged: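 Treatment lasted 24 hr in the human HepG2 line at 0.39–200 uM, solvent held at 0.5% DMSO. Fixed cells were stained with Hoechst 33342 and anti-phospho-histone H3, imaged at 20x, and analysed by gain- or loss-of-signal fitting against DMSO.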

Test [6] is described as follows: APR_HepG2_MitoMembPot_24hr: Apredica 24-hour HepG2 Assay for Mitochondrial Membrane Potential (AID 2282911). To be noted: imaging, actives raise or lower the signal. The procedure, abridged:
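HepG2 human liver cells were exposed 24 hr to compounds at 0.39–200 uM (final DMSO 0.5% v/v) in duplicate. MitoTracker Red CMXRos (250 nM, 30 min) was loaded before formaldehyde fixation; fluorescence was imaged by ArrayScan HCS and fitted bidirectionally versus DMSO.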

Test [7] in a line: APR_HepG2_MitoMass_24hr: Apredica 24-hour HepG2 Assay for Mitochondrial Mass (AID 2282912). As to conditions: high-content imaging, actives raise or lower the signal. The procedure, abridged: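 Endpoint is MitoTracker Red CMXRos (250 nM, 30 min, pre-fixation) intensity from 20x high-content imaging, nuclei located by Hoechst. Human HepG2 cells received ten concentrations from 0.39 to 200 uM in 0.5% DMSO for 24 hr, duplicate wells. Bidirectional fit relative to DMSO.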

Test [8] can be described thus: APR_HepG2_p53Act_24hr: Apredica 24-hour HepG2 Assay for p53 Activation (AID 2282913).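 Also: p53 protein immunofluorescence averaged per cell in HepG2 with Hoechst nuclei.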 As to conditions: high-content imaging, actives raise or lower the signal. In a few lines: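 HepG2 cells exposed 24 hr to compounds at 0.39–200 uM (10 concentrations, duplicate), final DMSO 0.5% v/v. After formaldehyde fixation and Triton permeabilization, p53 was immunolabeled (sheep anti-p53, Cy5 secondary) with Hoechst 33342 nuclear counterstain, then imaged by high-content fluorescence microscopy.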

Test [9] can be described thus: APR_HepG2_CellCycleArrest_72hr: Apredica 72-hour HepG2 Assay for Cell Cycle Arrest (AID 2282914). As to conditions: high-content imaging, actives raise or lower the signal. The procedure, abridged: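 HepG2 cells were exposed to compounds at 0.39–200 uM (0.5% v/v DMSO final, duplicates) for 72 hr, fixed in 3.7% formaldehyde, permeabilized and stained with Hoechst 33342. Nuclear DNA content was quantified by high-content imaging; gain or loss of signal was fitted bidirectionally against DMSO.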

The nature of test [10]: APR_HepG2_CellLoss_72hr: Apredica 72-hour HepG2 Assay for Cell Loss (AID 2282915). As to conditions: high-content imaging. In a few lines: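 HepG2 cells were exposed for 72 hr to compounds at 0.39–200 uM (ten concentrations, duplicate) in 0.5% v/v final DMSO. Nuclei were stained with Hoechst 33342 after 3.7% formaldehyde fixation, imaged at 20x, and counted; fits bidirectional versus DMSO.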

A short description of test [11]: APR_HepG2_P-H2AX_72hr: Apredica 72-hour HepG2 Assay for H2AX Phosphorylation (AID 2282916).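 Also: phospho-histone H2A.x immunostain intensity per cell marking DNA damage.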 As to conditions: imaging, actives raise or lower the signal. The procedure, abridged: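 Phospho-histone H2A.x immunofluorescence, multiplexed with Hoechst and c-Jun, quantified by high-content imaging. Compounds applied to HepG2 for 72 h across ten concentrations (0.39–200 uM, 0.5% DMSO), in duplicate; DMSO baseline.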

Test [12] in a line: APR_HepG2_MitoMembPot_72hr: Apredica 72-hour HepG2 Assay for Mitochondrial Membrane Potential (AID 2282917). To be noted: imaging, actives raise or lower the signal. The procedure, abridged:
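HepG2 cells exposed 72 h to compounds at 0.39–200 uM (0.5% v/v DMSO, duplicates); MitoTracker Red CMXRos 250 nM loaded 30 min before 3.7% formaldehyde fixation, imaged by HCS fluorescence. Bidirectional fit versus DMSO.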

Test [13] is described as follows: APR_HepG2_MitoticArrest_72hr: Apredica 72-hour HepG2 Assay for Mitotic Arrest (AID 2282918). To be noted: high-content imaging, actives raise or lower the signal. The procedure, abridged: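 HepG2 cells were exposed for 72 hr to compound at 0.39–200 uM (10 concentrations, duplicate) in 0.5% v/v DMSO, fixed in 3.7% formaldehyde, immunostained for phospho-histone H3 with Hoechst 33342 and imaged by high-content fluorescence; bidirectional fits versus DMSO.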

Test [14] can be described thus: APR_HepG2_MicrotubuleCSK_72hr: Apredica 72-hour HepG2 Assay for Microtubule CSK Stabilty (AID 2282919). To be noted: HepG2 microtubule cytoskeleton, high-content imaging, actives raise or lower the signal. The procedure, abridged:
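Ten-point dosing (0.39–200 uM, 0.5% DMSO) of HepG2 for 72 hr, with taxol as the cytoskeletal positive control. The cells were formaldehyde-fixed and then stained with alpha-tubulin/Cy5 and Hoechst. Imaging at 20x used a −2 um Z offset for tubulin.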

Test [15] can be described thus: APR_HepG2_P-H2AX_24hr: Apredica 24-hour HepG2 Assay for H2AX Phosphorylation (AID 2282920). As to conditions: high-content imaging, actives raise or lower the signal. The procedure, abridged: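 HepG2 human liver cells were exposed for 24 hr to compounds at 0.39–200 uM in duplicate, with 0.5% v/v DMSO final. Fixed cells were immunostained for phospho-histone H2A.x plus Hoechst 33342, imaged by HCS fluorescence, and fitted bidirectionally against DMSO.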

The nature of test [16]: APR_HepG2_StressKinase_72hr: Apredica 72-hour HepG2 Assay for Stress Kinase (AID 2282921). As to conditions: HepG2 stress kinase (phospho-c-Jun) imaging, actives raise or lower the signal. The procedure, abridged: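 Stress kinase signal is phospho-c-Jun immunofluorescence (1:500 primary, Cy3 secondary) in fixed, permeabilized human HepG2 cells imaged at 20x. Exposure lasted 72 hr over ten concentrations from 0.39 to 200 uM, 0.5% DMSO, in duplicate. Bidirectional fit versus DMSO.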

Test [17] is described as follows: APR_HepG2_StressKinase_24hr: Apredica 24-hour HepG2 Assay for Stress Kinase (AID 2282922). To be noted: HepG2 stress kinase (phospho-c-Jun) imaging, actives raise or lower the signal. The procedure, abridged:
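After 24 hr compound treatment (up to 200 uM, final DMSO 0.5% v/v), HepG2 cells are fixed and multiplex-labeled; phospho-c-Jun intensity is captured by high-content fluorescence imaging and analyzed relative to DMSO.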

Test [18] is described as follows: APR_HepG2_p53Act_72hr: Apredica 72-hour HepG2 Assay for p53 Activation (AID 2282923).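 Also: average cellular p53 protein immunofluorescence intensity in HepG2 cells.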 As to conditions: high-content imaging, actives raise or lower the signal. The procedure, abridged:
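After 72 h with compound (ten points, 0.39 to 200 uM, final DMSO 0.5% v/v), fixed HepG2 cells were labelled with sheep anti-p53 and Hoechst 33342 and imaged; gain or loss versus DMSO scored.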

A short description of test [19]: APR_HepG2_MitoMass_72hr: Apredica 72-hour HepG2 Assay for Mitochondrial Mass (AID 2282924).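 Also: MitoTracker Red CMXRos stain intensity per cell imaged as mitochondrial mass.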 As to conditions: high-content imaging, actives raise or lower the signal. The procedure, abridged: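 Steps: treat HepG2 72 hr (0.39–200 uM, duplicate wells); load MitoTracker Red CMXRos, 250 nM, 30 min; fix with 3.7% formaldehyde, permeabilise with 0.5% Triton X-100; capture images, nuclei via Hoechst 33342; fit bidirectionally against DMSO.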

Test [20] is described as follows: APR_HepG2_NuclearSize_72hr: Apredica 72-hour HepG2 Assay for Nuclear Size (AID 2282925). As to conditions: high-content imaging, actives raise or lower the signal. In a few lines:
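Compounds (0.39–200 uM, final DMSO 0.5%) were applied to HepG2 for 72 hr. Cells were then formaldehyde-fixed, permeabilized and labelled with Hoechst 33342. Nuclear diameter was quantified from six images per well.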

Activity calls are given as the source filed them. The calls were made as follows: active = hit-call score of the fitted dose curve at least 0.9, where 1 is the maximum; inactive = score below 0.9.

By AC50 is commonly meant the concentration at which the activity in the assay is half-maximal.

For `c1ccc(C2CO2)cc1` (centres undefined), the compound was called inactive in test [1], in [2], in test [3], in test [4], in test [5] and in test [6]. In addition, the compound was called inactive in test [7], in [8], in test [9], in test [10], in test [11] and in test [12]. Moreover, the result in [13], in test [14], in test [15], in [16], in [17] and in [18] was inactive. In addition, the outcome in test [19] and in [20] was inactive.

Regarding `C1=Cc2cccc3cccc1c23`, the result in test [1], in test [2], in [3], in [4], in [5] and in test [6] was inactive. Also, the compound was called inactive in test [7], in test [8], in test [9], in [10], in test [11] and in [12]. In addition, the compound was called inactive in [13], in test [14], in test [15], in test [16], in test [17] and in test [18]. Besides, the outcome in [19] and in test [20] was inactive.

As to `Brc1ccc(Oc2ccccc2)cc1`, the compound was called inactive in [1], in test [2], in test [4], in test [5], in [6] and in [7]. Moreover, the compound was called inactive in test [9], in [11], in test [12], in test [14], in test [15] and in test [16]. The call in test [17], in test [18] and in test [19] was inactive. The figures for the AC50 in test [3], in [10] and in test [13] were 114 µM (active), 109 µM (active) and 100 µM (active), respectively.

Take `O=C1CCCO1`: the call in test [1], in test [2], in [3], in [4], in test [5] and in test [6] was inactive. For the same compound, the result in test [7], in test [8], in test [9], in [10], in test [11] and in [12] was inactive. In addition, the compound was classed as inactive in [13], in [14], in test [15], in test [16], in [17] and in test [18]. Moreover, the call in test [19] was inactive.

Regarding `COC(=O)c1ccccc1N`, the result in test [1], in test [2], in [3], in test [4], in [5] and in test [6] was inactive. In addition, the result in test [7], in [8], in test [9], in [10], in test [11] and in test [12] was inactive. Besides, the compound was classed as inactive in test [13], in [14], in test [15], in test [16], in test [17] and in test [18]. Moreover, in test [19], the compound was called inactive.

For the compound `CN(C)[C@@H]1C(=O)C(C(N)=O)=C(O)[C@@]2(O)C(=O)C3=C(O)c4c(O)cccc4[C@@](C)(O)[C@H]3C[C@@H]12`, the call in [1], in [2], in [3], in test [4], in [5] and in [6] was inactive. The outcome in test [7], in test [8], in test [9], in test [10], in test [11] and in test [12] was inactive. For the same compound, the result in test [13], in test [15], in [16], in test [17], in test [18] and in [19] was inactive.

The values above are taken from PubChem BioAssay (EPA / NIEHS).
